# Data reported in PubChem BioAssay AID686979 (National Center for Advancing Translational Sciences (NCATS), 2013).
# In all, about 420,000 compounds went through this assay and about 50,000 (12%) were called active. Roughly 26% stayed inconclusive and do not appear here. Many of the other results were omitted from the sample, so actives are more common in it than they were. A number with no mark means an inactive call. The call rests on the fitted dose curve; in most records, active means well fitted inhibition curve with a large enough effect; inconclusive means small, poorly fitted or top-dose-only effect; inactive means flat fitted curve, though single readings scatter.
# Assay: qHTS for Inhibitors of human tyrosyl-DNA phosphodiesterase 1 (TDP1): qHTS in cells in presence of CPT; further: nearly all actives have a fitted effect of over 55% in size
# Conditions: chicken DT40 Tdp1-/-;hTDP1 cells + 20 nM CPT, ATP luminescence, 48 h; series mostly up to 46.2 µM; activity change, negative = growth inhibition: at the top concentration
# Outline: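 Chicken DT40 Tdp1-/- cells stably complemented with human TDP1 were seeded at 400 cells/well in medium containing 20 nM camptothecin, exposed to pin-transferred compounds, and grown at 37 °C for at least 48 hr. Viability was read as ATP luminescence.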
# On the % scale 0 is the no-effect control and ±100 the full control effect; potency means the concentration at half of the fitted maximal effect.
Compound,Potency,"activity change, negative = growth inhibition [%]"
O=C(CCNS(=O)(=O)c1ccccc1)NCCSc1ccc(Br)cc1,,-23
COc1cccc(CN(C)CC(O)COC(c2ccccc2)c2ccccc2C)c1 (stereo not drawn),20.6 µM (active),
Nc1nnnn1/N=C/c1cccc(Br)c1,,-3.42
Cc1cc(C(=O)Nc2c(C)nn(Cc3ccccc3)c2C)on1,,2.52
O=C1OCCC1=COCCCCOC=C1CCOC1=O,,-10.4
O=C(COc1ccc(Cl)cc1Cl)NCCCNC(=O)c1cnccn1,,2.77
Clc1cccc(N=C2NN=C(c3ccc4c(c3)OCCO4)CS2)c1,20.6 µM (active),
CCOC(=O)c1c(NC(=O)/C=C/c2ccc(OC)cc2)sc2c1CCC(C)C2 (stereo not drawn),,0.589
O=C(c1cn(-c2ccccc2)nc1-c1cccnc1)N1CCCCC1,,0.912
CN(c1ccc(OCC(=O)O)cc1)S(=O)(=O)c1ccc2ccccc2c1,,-4.79
CC(C)OCCCn1c(SCC(=O)c2ccccc2)nc2c(sc3ccccc32)c1=O,,6.91
CC(C)N(C(=O)Cn1c(SCC(=O)N2CCN(c3ccccc3)CC2)nc2ccccc21)C(C)C,,0.282
Cc1ccsc1C(=O)NCCc1ccco1,,-2.34
COc1ccccc1C(=O)OCC(=O)NCCNC(=O)COC(=O)c1ccccc1OC,,4.02
CCCCn1c(SCC(=O)N2CCOCC2)nc2c1c(=O)n(C)c(=O)n2C,,2.67
CCOC(=O)c1ccccc1NC(=O)CCc1c(C)nc2c(c1C)c(=O)n(C)c(=O)n2C,,11.4
O=C(NCc1ccccc1)C1c2ccccc2OCC(=O)N1CCCN1CCOCC1 (stereo not drawn),,-6.5
COc1cccc(NC(=O)N(Cc2cn(C)c3ccccc23)C2CCCCCC2)c1,5.8 µM (active),
COc1cc(C(=O)N[C@@H](C)C(=O)NCc2ccco2)cc(OC)c1OC,,29.6
COc1ccc(NS(=O)(=O)c2cccc(C(=O)NCCc3ccc(S(N)(=O)=O)cc3)c2)cc1,inactive,
C=CC1=C(C(=O)O)N2C(=O)[C@@H](NC(=O)/C(=N\OCC(=O)O)c3csc(N)n3)[C@H]2SC1,,-9.22
O=C(Nn1c(-c2ccccc2)nc2ccccc2c1=O)c1ccc([N+](=O)[O-])cc1,,-5.8
CC1=CC(=NNS(=O)(=O)c2ccc([N+](=O)[O-])cc2)CC(C)(C)C1,,-24.4
CC(=O)Nc1ccc(N2CCOCC2)c(C(=O)Nc2cccc(C)c2)c1,13 µM (active),
COc1ccc(C(=O)NCc2cn3ccccc3n2)cc1,,-7.24
COc1ccc(OC)c(C(c2nnnn2C(C)(C)C)N2CCc3ccccc3C2)c1 (stereo not drawn),20.6 µM (active),
CC(C)[C@H](NC(=O)c1ccccc1F)C(=O)Nc1cccc(S(=O)(=O)N2CCOCC2)c1,,-19.6

Compound,Potency,"activity change, negative = growth inhibition [%]"
Cc1ccccc1N1CC(C(=O)Nc2nnc(SCCC3OCCO3)s2)CC1=O (stereo not drawn),,-1
CN(CC(=O)Nc1cccc(F)c1)C(=O)CC1CCCC1,,-4.08
CS/C(=C\[N+](=O)[O-])Nc1ccc(C)cc1,,2.33
CCCCc1nnc(NC(=O)CS(=O)(=O)Cc2ccccc2)s1,,3.05
CCOc1ccc(N(Cc2ccccc2)C(=O)c2nc(SCC)ncc2Cl)cc1,29.1 µM (active),
Cn1cnc([N+](=O)[O-])c1Sc1ccccc1,18.4 µM (active),
N#Cc1ccccc1CN1C(=O)S/C(=C/c2cccn2-c2cccc(C(=O)O)c2)C1=O,inactive,
Cc1cccc(NC(=O)/C(=C\c2ccco2)NC(=O)c2ccccc2)c1,,-2.66
CCCCc1ccc(S(=O)(=O)NC(=O)C2(C)CCN2C(=O)c2ccccc2)cc1 (stereo not drawn),,-29.2
OC(CN1C2=NCCCN2c2ccccc21)c1ccc(Br)cc1 (stereo not drawn),,-29.8
CC(NC(=O)CN(C)S(=O)(=O)c1ccc(F)cc1)C1CC2CCC1C2 (stereo not drawn),,-15.7
COc1ccc(N(C(=O)c2snc(C(N)=O)c2N)C(C(=O)NC2CCCC2)c2ccco2)cc1OC (stereo not drawn),,5.11
O=c1c(F)cn(C2CCCO2)c(=O)n1Cc1ccccc1Cl (stereo not drawn),,-0.787
CCOC(=O)C1=C(CN2CCc3ccccc32)NC(=O)NC1c1cccc([N+](=O)[O-])c1 (stereo not drawn),14.1 µM (active),
O=C(NNC(=S)NC(=O)c1cn(-c2ccccc2)nc1-c1ccccc1)c1ccncc1,14.6 µM (active),
O=C(c1cccc(F)c1)N1CCC2(CCCN(Cc3ccncc3)C2)CC1,,-20.6
COc1ccc(-n2nnnc2SCC(=O)Nc2ccccc2)cc1,,-14.1
COc1cc(OC)c2ccc(=O)oc2c1C(CCN1CCN(c2ccccc2)CC1)c1ccc2c(c1)OCO2 (stereo not drawn),23.1 µM (active),
O=C(Nc1cccc(F)c1)NC1CCCCCCC1,18.4 µM (active),
COc1ccc(Br)cc1C1CC(=O)Nc2c1c(C)nn2-c1nc(C)cc(C)n1 (stereo not drawn),16.4 µM (active),
COc1ccc(C(C)NC(=O)C2CCCC2)cc1 (stereo not drawn),,28
O=C(CCNC(=O)c1ccc(Br)cc1)NCCCc1ccccc1,,-23.6
O=C1CN(C(=O)c2cc(F)cc(F)c2)c2ccccc2N1,,-8.35
COC(=O)c1sc(N2CCN(Cc3ccccc3)CC2)nc1N,,1.92
CCc1nc2ccccc2c(C(=O)NCc2ccc(OC)cc2)c1C,,-20.2
CC(C)OC(=O)c1c(NC(=O)c2ccco2)sc2c1CCCC2,,-1.92
